The record followed here is PubChem BioAssay (Tox21).

The nature of test [1]: qHTS RealTime-Glo MT Cell Viability Assay in HepG2 cells - 40 hour (AID 1224870). Note: nearly all actives have a fitted effect of over 50% in size. The following applies: RealTime-Glo luminescence; series mostly up to 76.8 µM. Put shortly: (§1)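 HepG2 cells (600/well) mixed with RealTime-Glo MT reagent, settled 5 h at 37 C/5% CO2 before compound addition. Nonlytic NanoLuc luminescence from viable-cell prosubstrate reduction read repeatedly during 40 h treatment at 37 C.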
A general note: Quantitative high-throughput screening tests each substance at several concentrations.

A short description of test [2]: A CellTox Green Cytotoxicity Assay to monitor cytotoxicity in HEK293 cells - 40 hour (AID 1224871). Note: nearly all actives have a fitted effect of over 45% in size. To be noted: CellTox Green fluorescence; series mostly up to 76.8 µM. The method, boiled down:
(§2)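 Tox21 screen in HEK293: membrane-impermeant cyanine dye fluoresces on binding dead-cell DNA; compound pinned 5 h post-seeding, plates held at 37 C, signal read repeatedly through 40 h.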

A short description of test [3]: qHTS RealTime-Glo MT Cell Viability Assay in HEK293 cells - 16 hour (AID 1224872). Note: nearly all actives have a fitted effect of over 50% in size. Note: potency is the fitted concentration of half-maximal effect. To be noted: RealTime-Glo luminescence; series mostly up to 76.8 µM. Put shortly: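 Cells + reagent dispensed (600 cells/well, HEK293) → 5 h at 37 C/5% CO2 → 23 nL compound in DMSO pinned → 40 h at 37 C → luminescence read at 0, 8, 16, 24, 32, 40 h.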
Test [4] can be described thus: qHTS RealTime-Glo MT Cell Viability Assay in HepG2 cells - 8 hour (AID 1224873). Note: nearly all actives have a fitted effect of over 55% in size. The following applies: RealTime-Glo luminescence; series mostly up to 76.8 µM. Put shortly: as §1
Test [5] in a line: qHTS RealTime-Glo MT Cell Viability Assay in HEK293 cells - 40 hour (AID 1224874). Note: nearly all actives have a fitted effect of over 50% in size. Note: potency is the fitted concentration of half-maximal effect. The following applies: RealTime-Glo luminescence; max response: hits give low values. The method, boiled down: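 HEK293 + NanoLuc + prosubstrate, 600 cells/well; 5 h, 37 C/5% CO2; compound 23 nL in DMSO by pintool; 37 C; luminescence read at 0, 8, 16, 24, 32 and 40 h time points.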
The nature of test [6]: A CellTox Green Cytotoxicity Assay to monitor cytotoxicity in HEK293 cells - 24 hour (AID 1224875). Note: nearly all actives have a fitted effect of over 45% in size. To be noted: CellTox Green fluorescence; series mostly up to 76.8 µM. Put shortly: as §2
Test [7] is described as follows: A CellTox Green Cytotoxicity Assay to monitor cytotoxicity in HepG2 cells - 16 hour (AID 1224876). Note: nearly all actives have a fitted effect of over 45% in size. To be noted: CellTox Green fluorescence; series mostly up to 76.8 µM. The method, boiled down: (§3)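 Measurements at 0, 8, 16, 24, 32 and 40 h of treatment captured CellTox Green fluorescence in HepG2 cells that had been co-plated with reagent and preincubated 5 h at 37 C/5% CO2.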

Test [8] can be described thus: A CellTox Green Cytotoxicity Assay to monitor cytotoxicity in HepG2 cells - 24 hour (AID 1224878). Note: nearly all actives have a fitted effect of over 45% in size. The following applies: CellTox Green fluorescence; series mostly up to 76.8 µM. The method, boiled down: as §3
The nature of test [9]: A CellTox Green Cytotoxicity Assay to monitor cytotoxicity in HepG2 cells - 40 hour (AID 1224879). Note: nearly all actives have a fitted effect of over 40% in size. Note: potency is the fitted concentration of half-maximal effect. The following applies: CellTox Green fluorescence; series mostly up to 76.8 µM. The method, boiled down: as §3
The nature of test [10]: qHTS RealTime-Glo MT Cell Viability Assay in HepG2 cells - 32 hour (AID 1224877). Note: nearly all actives have a fitted effect of over 55% in size. To be noted: RealTime-Glo luminescence; series mostly up to 76.8 µM. Put shortly: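 Real-time, nonlytic viability: 600 HepG2 cells/well mixed with NanoLuc enzyme plus prosubstrate; 5 h settle, compound (DMSO) added by pintool; luminescence monitored over 40 h at 37 C.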

Results filed as inconclusive are left out. Unmarked numbers belong to inactive results. Calls of active or inactive are those of the source. Calls come from the whole dose curve; as a rule, active = well fitted curve in the direction sought with a large enough effect in the repeat runs; inconclusive = weak or mixed curves; inactive = no such curve, though single readings can be large; an effect the other way counts as inactive or inconclusive.
% is set by controls: 0 for no effect and ±100 for the full control effect.

Consider `CCC1=C(C)CN(C(=O)NCCc2ccc(S(=O)(=O)NC(=O)NC3CCC(C)CC3)cc2)C1=O` (centres undefined), for which the Potency result in test [1], in [2], in [3], in test [6], in [7] and in [8] was “inactive” each time. For the same compound, the Potency result in test [9] was “inactive”. In addition, in [4], the call was inactive. Also, the max response in test [5] was -23%.
Regarding `CCOc1ccccc1O`, the Potency entry in [1], in test [2], in [3], in test [6], in test [7] and in test [10] was “inactive” throughout. Moreover, the Potency entry in test [8] and in test [9] was “inactive” throughout. The compound was classed as inactive in [4]. Further, the max response in test [5] is -54.1%.
In the case of `CC(CN=Cc1ccccc1O)N=Cc1ccccc1O` (centres undefined), the Potency result in test [1], in [2], in test [3], in test [6], in [7] and in test [8] was “inactive” each time. In test [9], the Potency result is “inactive”. For the same compound, in test [4], the result was inactive. The max response in [5] is 0.376%.
Turning to `Cc1cc(N)n(-c2ccccc2)n1`, the Potency entry in test [1], in [2], in test [3], in [6], in test [7] and in test [10] was “inactive” throughout. For the same compound, the Potency entry in test [8] and in [9] was “inactive” throughout. Moreover, the outcome in test [4] was inactive. In addition, in test [5], the max response is -5.72%.
With `c1ccc(CN(Cc2ccccc2)Cc2ccccc2)cc1`, the Potency result in [1], in test [2], in [3], in [6], in test [7] and in test [10] was “inactive” throughout. Besides, the outcome in test [4] was inactive. Further, the max response in test [5] is 4.19%. Also, the Potency in test [9] was 15.5 µM (active).
On to `CC(C)(C)N`, for which the Potency result in test [1], in [2], in [3], in test [6], in test [7] and in test [8] was “inactive” each time. The Potency result in test [9] is “inactive”. The outcome in test [4] was inactive. For the same compound, the max response in test [5] is 1.55%.
Consider `C(/C=C/C=C/Nc1ccccc1)=Nc1ccccc1`, for which the Potency entry in [1], in test [2], in [3], in test [6], in [7] and in [10] was “inactive” each time. The Potency result in [8] and in [9] was “inactive” each time. Further, in test [4], the call was inactive. Besides, the max response in test [5] is -15.7%.
Consider `CC(O)C(C)O` (centres undefined), for which the Potency result in test [1], in test [2], in test [3], in [6], in test [7] and in test [10] was “inactive” throughout. Further, the Potency entry in [8] and in test [9] was “inactive” throughout. Also, the call in [4] was inactive. In test [5], the max response is 12.1%.
In the case of `C=CC(O)CCCCC` (centres undefined), the Potency entry in test [1], in [2], in test [3], in [6], in test [7] and in test [8] was “inactive” each time. For the same compound, in [9], the Potency result is “inactive”. The compound was called inactive in test [4]. For the same compound, the max response in [5] is 0.0439%.
On to `CC(Cc1ccccc1)(NC(=O)CN)c1ccccc1` (centres undefined), for which the Potency entry in [1], in test [2], in [3], in [6], in [7] and in test [10] was “inactive” each time. Besides, the Potency entry in test [8] and in [9] was “inactive” throughout. The compound was classed as inactive in test [4]. Besides, the max response in [5] was -3.14%.
With `CC[C@H](NC(C)C)[C@H](O)c1ccc(O)c2[nH]c(=O)ccc12`, the Potency result in [1], in test [2], in test [3], in test [6], in test [7] and in test [8] was “inactive” each time. The Potency result in test [9] is “inactive”. Moreover, the call in [4] was inactive. Also, the max response in [5] is 5.21%.
Turning to `COC(=O)Cc1cccc2ccccc12`, the Potency result in [1], in [2], in [3], in test [6], in [7] and in test [10] was “inactive” in each case. The Potency result in [8] and in test [9] was “inactive” throughout. The compound was called inactive in test [4]. Moreover, the max response in test [5] is -1.93%.
Take `Cc1nc2sccn2c(=O)c1CCN1CCC(=C(c2ccc(F)cc2)c2ccc(F)cc2)CC1`: the Potency entry in [1], in test [2], in test [6], in [7], in [8] and in test [9] was “inactive” each time. The values for the Potency in test [3] and in test [5] were 3.01 µM (active) and 4.25 µM (active), respectively. For the same compound, the call in test [4] was inactive.
Take `O=Cc1ccc([N+](=O)[O-])cc1`: the Potency entry in test [1], in test [2], in test [3], in test [6], in test [7] and in test [10] was “inactive” in each case. In addition, the Potency entry in test [8] and in test [9] was “inactive” each time. Moreover, the compound was called inactive in test [4]. Besides, the max response in [5] was 7.58%.
As to `N#CCCCC(C#N)CCC#N` (centres undefined), the Potency result in [1], in [2], in [3], in [6], in test [7] and in test [8] was “inactive” in each case. Moreover, the Potency entry in test [9] is “inactive”. Moreover, the outcome in test [4] was inactive. In [5], the max response is 17.1%.
Regarding `O=C(O)c1ccncc1`, the Potency result in test [1], in test [2], in [3], in [6], in test [7] and in test [8] was “inactive” in each case. The Potency entry in test [9] was “inactive”. For the same compound, the result in test [4] was inactive. The max response in [5] was 9.67%.
As for `O=C1CCCN1CCO`, the Potency entry in test [1], in test [2], in test [3], in test [6], in test [7] and in test [8] was “inactive” each time. For the same compound, the Potency result in [9] was “inactive”. Also, the call in test [4] was inactive. Moreover, in test [5], the max response is -23.9%.
In the case of `CCC(=O)O[C@@H]1C[C@H]2CC[C@]1(C)C2(C)C`, the Potency result in test [1], in [2], in [3], in [6], in test [7] and in test [10] was “inactive” each time. Besides, the Potency result in test [8] and in [9] was “inactive” throughout. For the same compound, the compound was called inactive in test [4]. Further, the max response in test [5] is -11.1%.
Take `C=CC(C)CCC=C(C)C` (centres undefined): the Potency entry in test [1], in [2], in test [3], in [6], in [7] and in test [10] was “inactive” throughout. Moreover, the Potency result in test [8] and in test [9] was “inactive” in each case. Further, the compound was called inactive in test [4]. In addition, the max response in [5] was 0.513%.
Regarding `CCCC1CCCC(=O)O1` (centres undefined), the Potency result in test [1], in test [2], in test [3], in test [6], in test [7] and in [10] was “inactive” throughout. The Potency result in test [8] and in test [9] was “inactive” throughout. In addition, the result in test [4] was inactive. Also, the max response in test [5] is 0.877%.
In the case of `Cc1ccc(S(=O)(=O)NC(=O)NC2CCCC2)cc1`, the Potency entry in test [1], in test [2], in [3], in [6], in [7] and in test [10] was “inactive” in each case. Besides, the Potency result in test [8] and in test [9] was “inactive” each time. Moreover, in test [4], the compound was called inactive. Further, the max response in test [5] was 0.385%.
Regarding `CC/C=C/CCO`, the Potency result in test [1], in [2], in test [3], in test [6], in [7] and in test [10] was “inactive” each time. Also, the Potency result in test [8] and in [9] was “inactive” each time. Also, the outcome in test [4] was inactive. Also, in test [5], the max response is -11.5%.
For `CC(O)CN` (centres undefined), the Potency entry in test [1], in test [2], in test [3], in [6], in test [7] and in [10] was “inactive” each time. The Potency entry in test [8] and in test [9] was “inactive” each time. Further, in test [4], the result was inactive. Also, the max response in test [5] is 1.55%.
`CCCCOc1ccc(N)cc1`: the Potency result in [1], in [2], in test [3], in test [6], in [7] and in [8] was “inactive” in each case. Moreover, in test [9], the Potency entry was “inactive”. In addition, the call in [4] was inactive. In test [5], the max response is 0.387%.
